From ChEMBL document CHEMBL3988442, “University of Dundee, Small-Polar-MMV Screening Library” (2021)
The whole screen tested about 38,000 compounds, of which about 1,200 (3.2%) showed an effect of 50% or more. The median lay at about -58%. This excerpt belongs to a sample that is enriched for strong results.

These compounds were tested on Plasmodium falciparum (assay: Calibr Malaria Delayed Death Assay SOP). Details: concentration 4.99e-06 (unit not given; other assays of the set use mol/L).
Assay type: functional, organism-based
Design: scale not given: in the data most compounds retested in dose-response had high values

Row | Compound | Percent Effect [%]
1 | Cc1cnn(CC2CCCCN2Cc2ncc(C(C)(C)C)o2)c1 (stereo unspecified) | 9.696
2 | CCOC(=O)N1CCc2ccccc2C12CCNCC2.Cl | 52.81
3 | c1cncc(CN2CCCC3(COCCN(c4cncnc4)C3)C2)c1 (stereo unspecified) | -38.46
4 | CN(Cc1noc2c1CCCC2)C(=O)Nc1cccc(S(N)(=O)=O)c1 | -16.52
5 | Cc1nn(C)c(N2CCOCC2)c1CNCC1CCS(=O)(=O)C1 (stereo unspecified) | -69.07
6 | CC[C@H]1CN2CC[C@H]1C[C@@H]2CNCc1cccc(C#N)c1 | 34.74
7 | CCc1nc(C)c(CC(=O)N2CCC3(CC2)OCCCC3OC)c(=O)[nH]1 (stereo unspecified) | -118.2
8 | O=C(CN(CC(O)c1ccc(F)cc1)C1CC1)Nc1cccnc1 (stereo unspecified) | -24.09
9 | CNc1nc(C)c(C(=O)N2C[C@@H](C(=O)O)[C@H](C3CC3)C2)s1 | -129.8
10 | Cc1cc(C)c2[nH]c(C(=O)NCCN3CCCC3=O)c(C)c2c1 | -119.1
11 | COc1ccc(-c2cccc3c2OC(CN)C3)cc1F (stereo unspecified) | 62.39
12 | Fc1cccc(N2CCCC3(CN(Cc4ccco4)CCO3)C2)c1.O=C(O)C(F)(F)F.O=C(O)C(F)(F)F (stereo unspecified) | 40.81
13 | CN(C)CCN1C[C@@H]2CN(S(=O)(=O)c3ccccc3)C[C@@H]2C1=O.O=C(O)C(F)(F)F | -103
14 | NC(=O)CCC1CCCN(c2ccc3c(Cl)ccnc3c2F)C1 (stereo unspecified) | -15.33
15 | O=C(Nc1cccc(OCC(F)F)n1)c1ccncc1 | -44.55
16 | CCn1cc(-c2n[nH]c(=O)n2-c2ccc3c(c2)OCO3)c(C)n1 | -101.4
17 | O=c1[nH]c(NC2CCCC2)nc2nccc(-c3ccco3)c12 | 71.56
18 | O=c1[nH]c(CN2CCOC(Cn3cccn3)C2)nc2ccccc12 (stereo unspecified) | -93.34
19 | CC(C)n1cnnc1CN(C)C(=O)Cn1ccc2ccccc2c1=O | -90.48
20 | O=C(NCCCN1CCOCC1)c1ccc(-n2ccc3ccccc32)s1 | 33.29
21 | Oc1ccc(Cl)cc1CNCc1ccccc1C(F)(F)F | 63.6
22 | COc1ccccc1CC1CCCN(CCN2CCOC2=O)C1 (stereo unspecified) | 47.59
23 | OC1(CN2CCCCC2)CCN(Cc2c[nH]c(CC3CCCC3)n2)C1 (stereo unspecified) | 52.98
24 | Cc1nc(CCNC(=O)NCC(c2ccco2)N(C)C)cs1 (stereo unspecified) | -71.79
25 | Cc1noc(Cl)c1CCC(=O)N1CCc2sccc2C1 | 53
26 | CNS(=O)(=O)c1cccc(C(C)NCc2ccncc2)c1 (stereo unspecified) | -55.25

Row | Compound | Percent Effect [%]
27 | O=C(Nc1cccnc1-n1cc(Cl)cn1)C1CCCCC1 | -29.97
28 | O=C(c1ccc(-n2cccc2)c(F)c1)N1CCCN2CCCC2C1 (stereo unspecified) | 6.651
29 | Cc1cnn(CCCNC(=O)NCCS(=O)(=O)Nc2ccccc2)c1 | -111.9
30 | CCC(C)N1CCc2nc(N3CCCC3)nc(NC(C)C)c2C1 (stereo unspecified) | 77.92
31 | CC(C)[C@@H]1CN(C(=O)CN(C)Cc2ccccc2)C[C@H]1C(=O)O | -22.97
32 | CCCc1cc(=O)[nH]c(SCc2ccccn2)n1 | -130.6
33 | COC(=O)CCC(=O)NCc1cccnc1N1CCc2ccccc2C1 | 58.06
34 | CC(C)NC(=O)N1CCN(C(=O)c2ccco2)CC2(CC(=O)N(C)C2)C1 (stereo unspecified) | -8.212
35 | Cc1csc(C2CCCCN2C(=O)c2cc(C(C)C)[nH]n2)n1 (stereo unspecified) | 75.22
36 | O=C(NCCn1cccn1)c1ccn(-c2cccc(F)c2)n1 | -72.56
37 | O=C(O)C(F)(F)F.c1ccc(NC[C@@H]2CCC[C@@H]3CN(c4ncccn4)C[C@@H]32)nc1 | 71.6
38 | CS(=O)(=O)N1C[C@@H]2CC[C@H](C1)N(C/C=C/c1ccc(F)cc1)C2 | -47.28
39 | Cc1ccccc1CNc1ccccc1OCC(=O)N1CCOCC1 | 13.74
40 | CC(C)S(=O)(=O)CCN1CCc2c(ncn2C2CC2)C1 | -95.89
41 | C[C@]1(O)CN(Cc2ccc(C(=O)O)cc2)CC[C@@H]1Oc1cccc(F)c1 | -93.08
42 | O=C(O)C(F)(F)F.O=C(c1ccoc1)N1CCOCC2(CCN(C3CCOCC3)C2)C1 (stereo unspecified) | -39.42
43 | C[C@@H]1CN(C2(C(=O)N3CCNCC3)Cc3ccccc3C2)C[C@H](C)O1 | 61.74
44 | O=C(NC1CCNC1)C1(N2CCCCC2)Cc2ccccc2C1 (stereo unspecified) | 33.42
45 | COc1ccc(CCC(=O)N2CCCC(n3cncn3)C2)cc1 (stereo unspecified) | -80.83
46 | c1cncc(N2CCOC3(CCCN(c4nncs4)C3)C2)c1 (stereo unspecified) | -13.46
47 | O=C(C1CC1)N1CCC(c2nc(-c3ccccc3)n[nH]2)CC1 | -99.03
48 | Fc1cnc(N2CC3(CCN(Cc4ccsc4)C3)C2)nc1.O=C(O)C(F)(F)F | -1.441
49 | Cc1nc(CN2CCC3(CC2)C(=O)N(C)CCN3C)cs1.O=C(O)C(F)(F)F.O=C(O)C(F)(F)F.O=C(O)C(F)(F)F | -106.3
50 | c1ccc2c(c1)cnn2CCCNC1CCOC2(CCOCC2)C1 (stereo unspecified) | 68.4
51 | CCOc1ccc(C(C)Nc2ncnc3c2CCNC3)cc1OCC (stereo unspecified) | 46.78
